Assay results taken from the supplement of paper PMC4466140.

target: ScBbc1; assay: SPOT peptide array binding signal intensity (averaged, normalized) (arbitrary units (background-subtracted, floor 0; scale differs between SH3 domains)); higher = stronger binding of the SH3 domain to the peptide
In short: (§1)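 Binding signal is given in arbitrary units that differ between domains and is the normalized, background-subtracted spot intensity averaged across replicates. Each GST-SH3 fusion from one of four yeast species was made in E. coli BL21(DE3), purified on glutathione Sepharose and incubated at 10 μg/ml overnight at 4°C on cellulose-bound synthetic 15-mer peptides in which cysteines were replaced by serines. Detection used anti-GST antibody, an HRP anti-mouse secondary and luminol, followed by imaging and Genespotter quantification.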

| Binder | SPOT peptide array binding signal intensity |
| --- | --- |
| TYNRTAFQIPGDQSI | 2.5 |

target: ScBem1-D1; assay: as above
In short: as §1

| Binder | SPOT peptide array binding signal intensity |
| --- | --- |
| TYNRTAFQIPGDQSI | 11 |

target: ScBzz1-D1; assay: as above
In short: as §1

| Binder | SPOT peptide array binding signal intensity |
| --- | --- |
| TYNRTAFQIPGDQSI | 40 |

target: ScBzz1-D2; assay: as above
In short: as §1

| Binder | SPOT peptide array binding signal intensity |
| --- | --- |
| TYNRTAFQIPGDQSI | 13.5 |

target: ScCyk3; assay: as above
In short: as §1

| Binder | SPOT peptide array binding signal intensity |
| --- | --- |
| TYNRTAFQIPGDQSI | ≤ 0 |

target: ScFus1; assay: as above
In short: as §1

| Binder | SPOT peptide array binding signal intensity |
| --- | --- |
| TYNRTAFQIPGDQSI | ≤ 0 |

target: ScHof1; assay: as above
In short: as §1

| Binder | SPOT peptide array binding signal intensity |
| --- | --- |
| TYNRTAFQIPGDQSI | ≤ 0 |

target: ScHse1; assay: as above
In short: as §1

| Binder | SPOT peptide array binding signal intensity |
| --- | --- |
| TYNRTAFQIPGDQSI | ≤ 0 |

target: ScLsb1; assay: as above
In short: as §1

| Binder | SPOT peptide array binding signal intensity |
| --- | --- |
| TYNRTAFQIPGDQSI | 142 |

target: ScLsb2; assay: as above
In short: as §1

| Binder | SPOT peptide array binding signal intensity |
| --- | --- |
| TYNRTAFQIPGDQSI | 661 |

target: ScLsb3; assay: as above
In short: as §1

| Binder | SPOT peptide array binding signal intensity |
| --- | --- |
| TYNRTAFQIPGDQSI | ≤ 0 |

target: ScLsb4; assay: as above
In short: as §1

| Binder | SPOT peptide array binding signal intensity |
| --- | --- |
| TYNRTAFQIPGDQSI | 11.5 |

target: ScMyo3; assay: as above
In short: as §1

| Binder | SPOT peptide array binding signal intensity |
| --- | --- |
| TYNRTAFQIPGDQSI | 3 |

target: ScMyo5; assay: as above
In short: as §1

| Binder | SPOT peptide array binding signal intensity |
| --- | --- |
| TYNRTAFQIPGDQSI | 8.5 |

target: ScNbp2; assay: as above
In short: as §1

| Binder | SPOT peptide array binding signal intensity |
| --- | --- |
| TYNRTAFQIPGDQSI | ≤ 0 |

target: ScPex13; assay: as above
In short: as §1

| Binder | SPOT peptide array binding signal intensity |
| --- | --- |
| TYNRTAFQIPGDQSI | ≤ 0 |

target: ScRvs167; assay: as above
In short: as §1

| Binder | SPOT peptide array binding signal intensity |
| --- | --- |
| TYNRTAFQIPGDQSI | ≤ 0 |

target: ScSho1; assay: as above
In short: as §1

| Binder | SPOT peptide array binding signal intensity |
| --- | --- |
| TYNRTAFQIPGDQSI | ≤ 0 |

target: ScSla1-D1-D2; assay: as above
In short: as §1

| Binder | SPOT peptide array binding signal intensity |
| --- | --- |
| TYNRTAFQIPGDQSI | ≤ 0 |

target: ScSla1-D3; assay: as above
In short: as §1

| Binder | SPOT peptide array binding signal intensity |
| --- | --- |
| TYNRTAFQIPGDQSI | 0.5 |

target: SpAbp1-D1; assay: as above
In short: as §1

| Binder | SPOT peptide array binding signal intensity |
| --- | --- |
| TYNRTAFQIPGDQSI | ≤ 0 |

target: SpBbc1; assay: as above
In short: as §1

| Binder | SPOT peptide array binding signal intensity |
| --- | --- |
| TYNRTAFQIPGDQSI | 0.5 |

target: SpBzz1-D1; assay: as above
In short: as §1

| Binder | SPOT peptide array binding signal intensity |
| --- | --- |
| TYNRTAFQIPGDQSI | 70 |

target: SpBzz1-D2; assay: as above
In short: as §1

| Binder | SPOT peptide array binding signal intensity |
| --- | --- |
| TYNRTAFQIPGDQSI | ≤ 0 |

target: SpCyk3; assay: as above
In short: as §1

| Binder | SPOT peptide array binding signal intensity |
| --- | --- |
| TYNRTAFQIPGDQSI | ≤ 0 |

target: SpHof1; assay: as above
In short: as §1

| Binder | SPOT peptide array binding signal intensity |
| --- | --- |
| TYNRTAFQIPGDQSI | 1.75 |

target: SpHof1-2; assay: as above
In short: as §1

| Binder | SPOT peptide array binding signal intensity |
| --- | --- |
| TYNRTAFQIPGDQSI | 5.25 |

target: SpHof1-3; assay: as above
In short: as §1

| Binder | SPOT peptide array binding signal intensity |
| --- | --- |
| TYNRTAFQIPGDQSI | 0.25 |

target: SpHse1; assay: as above
In short: as §1

| Binder | SPOT peptide array binding signal intensity |
| --- | --- |
| TYNRTAFQIPGDQSI | 50.2 |

target: SpLsb1; assay: as above
In short: as §1

| Binder | SPOT peptide array binding signal intensity |
| --- | --- |
| TYNRTAFQIPGDQSI | 17.5 |

target: SpLsb4; assay: as above
In short: as §1

| Binder | SPOT peptide array binding signal intensity |
| --- | --- |
| TYNRTAFQIPGDQSI | ≤ 0 |

target: SpMyo1; assay: as above
In short: as §1

| Binder | SPOT peptide array binding signal intensity |
| --- | --- |
| TYNRTAFQIPGDQSI | 2.75 |

target: SpNbp2; assay: as above
In short: as §1

| Binder | SPOT peptide array binding signal intensity |
| --- | --- |
| TYNRTAFQIPGDQSI | ≤ 0 |

target: SpPex13; assay: as above
In short: as §1

| Binder | SPOT peptide array binding signal intensity |
| --- | --- |
| TYNRTAFQIPGDQSI | ≤ 0 |

target: SpRvs167; assay: as above
In short: as §1

| Binder | SPOT peptide array binding signal intensity |
| --- | --- |
| TYNRTAFQIPGDQSI | 0.333 |

target: SpSla1-D1-D2; assay: as above
In short: as §1

| Binder | SPOT peptide array binding signal intensity |
| --- | --- |
| TYNRTAFQIPGDQSI | ≤ 0 |

target: SpSla1-D3; assay: as above
In short: as §1

| Binder | SPOT peptide array binding signal intensity |
| --- | --- |
| TYNRTAFQIPGDQSI | ≤ 0 |
